Compound activity: PubChem BioAssay, Sanford-Burnham Center for Chemical Genomics
Hits are enriched below; roughly 2.6% of the tested compounds scored in any of these assays.
eIF4H FP inh: human eIF4H binding inhibitors, primary screen, translation initiation inhibitor project, biochemical, uHTS, fluorescence polarization; inhibition, % at 35 µM; 290,000 tested, 0.94% active; eIF4H fluorescence polarization binding assay; Eukaryotic translation initiation factor 4H (Homo sapiens), Q15056;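 further: calls also rest on retests at 20 µM and on dose response follow-up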
APOBEC3G inh: APOBEC3G DNA deaminase inhibitors, primary screen, biochemical, fluorescence, single-stranded DNA substrate, uHTS | DNA dC->dU-editing enzyme APOBEC-3G (Homo sapiens), Q9HC16 | recombinant A3G, ssDNA deamination FAM/TAMRA fluorescence | inhibition, % at 20 µM | 330,000 tested, 0.28% active | AID 493012, 2011;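 active means inhibition of at least 40% at 20 µM, with no more than 30% in the related APOBEC3A deaminase screen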
Target sequence (Q9HC16 whole entry, looked up): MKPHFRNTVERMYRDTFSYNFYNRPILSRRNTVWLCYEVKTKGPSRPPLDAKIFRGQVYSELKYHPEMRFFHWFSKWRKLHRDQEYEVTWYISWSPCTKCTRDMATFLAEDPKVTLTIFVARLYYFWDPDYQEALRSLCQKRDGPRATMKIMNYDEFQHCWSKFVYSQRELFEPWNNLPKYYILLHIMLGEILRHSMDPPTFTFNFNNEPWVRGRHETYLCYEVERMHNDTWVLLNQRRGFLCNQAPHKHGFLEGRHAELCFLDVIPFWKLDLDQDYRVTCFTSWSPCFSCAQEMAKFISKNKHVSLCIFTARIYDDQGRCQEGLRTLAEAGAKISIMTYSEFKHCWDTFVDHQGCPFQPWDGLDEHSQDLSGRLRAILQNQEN
A3A deaminase: APOBEC3A ssDNA deaminase inhibitors, primary screen, selectivity assay for APOBEC3G inhibitor project, biochemical, FAM/TAMRA oligo cleavage fluorescence. DNA dC->dU-editing enzyme APOBEC-3A (Homo sapiens), P31941. recombinant A3A, FAM/TAMRA ssDNA deamination fluorescence. inhibition, % at 20 µM. 330,000 tested, 0.41% active. AID 493011, 2011;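 active means at least 40% inhibition at 20 µM here, with at most 30% in a related deaminase screen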
Target sequence (P31941 whole entry, looked up): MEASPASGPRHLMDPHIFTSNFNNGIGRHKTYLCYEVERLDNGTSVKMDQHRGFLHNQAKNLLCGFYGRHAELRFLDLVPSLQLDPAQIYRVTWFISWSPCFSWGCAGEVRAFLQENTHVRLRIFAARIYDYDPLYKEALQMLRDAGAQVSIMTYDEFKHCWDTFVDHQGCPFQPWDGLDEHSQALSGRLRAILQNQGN
PHOSPHO1 inh: PubChem AID 1565; Phosphoethanolamine/phosphocholine phosphatase (Homo sapiens), Q8TCT1; recombinant PHOSPHO1, absorbance phosphatase assay; inhibition, % at 13.3 µM; 290,000 tested, 1.1% active; in the data active means inhibition above about 60%
PABP polyA inh: PABP poly(A) RNA binding inhibitors, primary screen, biochemical, fluorescence polarization, uHTS | Polyadenylate-binding protein 1 (Homo sapiens), P11940 | calls only at 35 µM | 290,000 tested, 1% active;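 further: calls also rest on retests at 20 µM and on dose response follow-up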
MLLE-PAM2 inh: inhibitors of PABP1 MLLE–PAM2 peptide binding, primary screen, biochemical, fluorescence polarization, FITC-PAM2, GST-MLLE | inhibition, % at 20 µM | 360,000 tested, 0.36% active | AID 588489, 2011; in the data active means inhibition above about 35%, passing the limit was not always enough
APOBEC3A confirm: APOBEC3A deaminase inhibitors, retest, confirmation, selectivity assay for APOBEC3G inhibitor project, biochemical, single concentration, fluorescence readout | inhibition, % at 20 µM | recombinant A3A, ssDNA deaminase UDG fluorescence assay | 1,400 tested, 63% active | shares compounds with A3A deaminase;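 active means inhibition reaching a set limit, 80% of the first screen's cutoff, at 20 µM in any replicate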
UDG ctr A3A: E. coli UDG inhibitors, confirmation, counter-screen for APOBEC3A inhibitor project, biochemical, single concentration, fluorescence, FAM/TAMRA oligo; shares compounds with A3A deaminase; UDG counterscreen, FAM/TAMRA uracil oligo fluorescence; inhibition, % at 20 µM; AID 504714, 2011; 1,000 tested, under 10 active
Numbers stand for hits. Unless noted, how the calls were made is not given here.

`O=C(/C=C/c1ccco1)NC(=S)Nc1ccccc1N1CCOCC1` gave eIF4H FP inh inactive, APOBEC3G inh inactive, A3A deaminase inactive, PHOSPHO1 inh inactive, PABP polyA inh inactive and MLLE-PAM2 inh inactive.
`CCN1CSC(=S)N(Cc2ccccc2)C1` gave eIF4H FP inh inactive, APOBEC3G inh inactive, A3A deaminase inactive, PHOSPHO1 inh inactive, PABP polyA inh inactive and MLLE-PAM2 inh inactive.
`COn1c(-c2ccccc2)nc2c1CCc1nonc1-2` gave eIF4H FP inh inactive, APOBEC3G inh inactive, A3A deaminase 54.0, PHOSPHO1 inh inactive, PABP polyA inh inactive, MLLE-PAM2 inh inactive, APOBEC3A confirm inactive and UDG ctr A3A inactive.
Screening COc1ccc(N2CC(C(=O)Nc3nnc(SCC(=O)NC(C)(C)C)s3)CC2=O)cc1 (centres undefined) returned eIF4H FP inh inactive, APOBEC3G inh inactive, A3A deaminase 48, PHOSPHO1 inh inactive, PABP polyA inh inactive, MLLE-PAM2 inh inactive and APOBEC3A confirm inactive.
O=C(COc1ccc2ccccc2c1)N1CCN(c2ccccc2)CC1 was read as APOBEC3G inh inactive, A3A deaminase inactive and MLLE-PAM2 inh inactive.
CC(=O)Nc1ccc2c(CSc3nncs3)cc(=O)oc2c1 was read as eIF4H FP inh inactive, APOBEC3G inh inactive, A3A deaminase inactive, PHOSPHO1 inh inactive, PABP polyA inh inactive and MLLE-PAM2 inh inactive.
O=C(O)c1c(Cl)c(Cl)c(Cl)c(Cl)c1C(=O)N1CCCC1 was read as eIF4H FP inh inactive, APOBEC3G inh inactive, A3A deaminase inactive, PHOSPHO1 inh inactive, PABP polyA inh inactive and MLLE-PAM2 inh inactive.
Screening CCC(C)c1ccccc1NC(=O)c1cccc(-n2cnnn2)c1 (centres undefined) returned APOBEC3G inh inactive, A3A deaminase 52, MLLE-PAM2 inh inactive, APOBEC3A confirm 34 and UDG ctr A3A inactive.
COCc1cc(C)nc(N2CCN(Cc3ccccc3)CC2)c1C#N was read as eIF4H FP inh inactive, APOBEC3G inh inactive, A3A deaminase 72, PHOSPHO1 inh 78, PABP polyA inh inactive, MLLE-PAM2 inh inactive, APOBEC3A confirm 66 and UDG ctr A3A inactive.
For COc1ccc(C(=O)OCC[N+]2(C)CCCCC2)cc1 the results were eIF4H FP inh inactive, APOBEC3G inh inactive, A3A deaminase 64, PHOSPHO1 inh inactive, PABP polyA inh inactive, MLLE-PAM2 inh inactive, APOBEC3A confirm 78 and UDG ctr A3A inactive.
`CC(C)c1ccc(S(=O)(=O)N2CCN(C(=O)Cc3ccsc3)CC2)cc1` gave APOBEC3G inh inactive, A3A deaminase inactive and MLLE-PAM2 inh inactive.
`CCn1c(C)[n+](Cc2ccccc2)c2ccc(C(=O)OC)cc21` gave eIF4H FP inh inactive, APOBEC3G inh inactive, A3A deaminase 53.2, PHOSPHO1 inh inactive, PABP polyA inh inactive, MLLE-PAM2 inh inactive, APOBEC3A confirm 71.4 and UDG ctr A3A inactive.
`C[N+]1(CCOC(=O)C2(c3ccccc3)CCCC2)CCCCC1` gave eIF4H FP inh inactive, APOBEC3G inh inactive, A3A deaminase 64, PHOSPHO1 inh inactive, PABP polyA inh inactive, MLLE-PAM2 inh inactive, APOBEC3A confirm 63 and UDG ctr A3A inactive.
For O=C(O)/C=C\C(=O)O the results were APOBEC3G inh inactive, A3A deaminase inactive and MLLE-PAM2 inh inactive.
`COc1cc(C)c(NC(=O)C2CCN(S(=O)(=O)c3cccs3)CC2)cc1OC` gave APOBEC3G inh inactive, A3A deaminase 57.0, MLLE-PAM2 inh inactive, APOBEC3A confirm 54.7 and UDG ctr A3A inactive.
Cc1cc(N/N=C/c2ccc(O)cc2)nc(NS(=O)(=O)c2ccccc2)n1 was read as eIF4H FP inh inactive, APOBEC3G inh inactive, A3A deaminase 48.7, PHOSPHO1 inh inactive, PABP polyA inh inactive, MLLE-PAM2 inh inactive, APOBEC3A confirm 39.0 and UDG ctr A3A inactive.
CN(C)S(=O)(=O)c1cccc(NC(=O)c2cccc(S(=O)(=O)N3CCCCCC3)c2)c1 was read as APOBEC3G inh inactive, A3A deaminase inactive and MLLE-PAM2 inh inactive.
For O=C(N/N=C/c1cc(Br)c(Br)o1)c1ccc2c(c1)OCCO2 the results were eIF4H FP inh 76, APOBEC3G inh inactive, A3A deaminase 76, PHOSPHO1 inh inactive, PABP polyA inh active, MLLE-PAM2 inh inactive, APOBEC3A confirm 50 and UDG ctr A3A inactive.
CCn1c(SCC(=O)N2CCCC2)nnc1-c1ccc(N)cc1 was read as eIF4H FP inh inactive, APOBEC3G inh inactive, A3A deaminase 43.6, PHOSPHO1 inh inactive, PABP polyA inh inactive, MLLE-PAM2 inh inactive, APOBEC3A confirm 64.7 and UDG ctr A3A inactive.
`CC(Oc1ccc(Br)cc1)C(=O)Nc1cc(Cl)ccc1N1CCN(C)CC1` (centres undefined) gave APOBEC3G inh inactive, A3A deaminase 58, MLLE-PAM2 inh inactive, APOBEC3A confirm 54 and UDG ctr A3A inactive.
Cc1ccc(S(=O)(=O)Cc2ccc(C(=O)N3CCc4ccccc4C3)o2)cc1 was read as eIF4H FP inh 90, APOBEC3G inh inactive, A3A deaminase 41, PHOSPHO1 inh inactive, PABP polyA inh active, MLLE-PAM2 inh inactive, APOBEC3A confirm 34 and UDG ctr A3A inactive.
CCOC(=O)N1CCN(C(=O)c2c(N)no[n+]2[O-])CC1 was read as eIF4H FP inh inactive, APOBEC3G inh inactive, A3A deaminase inactive, PHOSPHO1 inh inactive, PABP polyA inh inactive and MLLE-PAM2 inh inactive.
COc1ccc(-n2c(=O)c3c(C)c(C)sc3n(Cc3ccc(F)cc3)c2=O)c(OC)c1 was read as eIF4H FP inh inactive, APOBEC3G inh inactive, A3A deaminase inactive, PHOSPHO1 inh inactive, PABP polyA inh inactive and MLLE-PAM2 inh inactive.
Cc1nn(C)c(Cl)c1S(=O)(=O)N1CCC(CO)(CCc2ccccc2)CC1 was read as eIF4H FP inh inactive, APOBEC3G inh inactive, A3A deaminase inactive, PHOSPHO1 inh inactive, PABP polyA inh inactive and MLLE-PAM2 inh inactive.
Screening COC(=O)c1c(Sc2ccccc2)c2ccccc2n1C returned APOBEC3G inh inactive, A3A deaminase 58.3, MLLE-PAM2 inh inactive, APOBEC3A confirm 81.7 and UDG ctr A3A inactive.
